Laboratory results from PubChem BioAssay AID1159580 (chemical genetic matrix, 2015).
The campaign covered roughly 5,500 compounds. About 2,000 (36%) were called active. About 18% were inconclusive and are not listed. The list shows a part of the results. Unmarked numbers belong to inactive results. Rule as the data show it: active = normalized growth mostly below about 0.91 (no sharp cut-off); inconclusive = no clear call, values can overlap the other calls; inactive = mostly above about 0.92.

Assay: chemical genetic growth profiling, strain panel (AID 1159580);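 also: tested at 20 µM; growth read once vehicle control cultures reached saturation at 30 °C; 1 = growth at the plate median or of vehicle wells; lower values mean less growth of the strain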
Conditions: S. cerevisiae deletion strains, growth OD
[1] = locus YAL013W, strain DEP1, hits give low values
[2] = locus YBR229C, strain ROT2, hits give low values
[3] = locus YCL061C, strain MRC1, hits give low values
[4] = locus YDL101C, strain DUN1, hits give low values
[5] = locus YDR150W, strain NUM1, hits give low values
[6] = locus YEL061C, strain CIN8, hits give low values
[7] = locus YGR078C, strain PAC10, hits give low values
[8] = locus YHR030C, strain SLT2, hits give low values
[9] = locus YHR087W, strain rtc3, hits give low values
[10] = locus YJR043C, strain POL32, hits give low values
[11] = locus YJR075W, strain HOC1, hits give low values
[12] = locus YLR039C, strain RIC1, hits give low values
[13] = locus YLR058C, strain SHM2 (second series), hits give low values
[14] = locus YLR085C, strain ARP6, hits give low values
[15] = locus YLR262C, strain YPT6, hits give low values
[16] = locus YML094W, strain GIM5, hits give low values
[17] = locus YMR219W, strain ESC1, hits give low values
[18] = locus YMR263W, strain SAP30, hits give low values
[19] = locus YNL153C, strain GIM3, hits give low values
[20] = locus YNL298W, strain CLA4 (second series), hits give low values
[21] = locus YNL322C, strain KRE1, hits give low values
[22] = locus YNR030W, strain Alg12, hits give low values
[23] = locus YPL055C, strain LGE1, hits give low values
[24] = locus YPL241C, strain CIN2, hits give low values
[25] = locus YPR135W, strain CTF4, hits give low values
[26] = locus YAR019C, strain CDC15, hits give low values
[27] = locus YBL105C, strain PKC1, hits give low values
[28] = locus YBR135W, strain CKS1, hits give low values
[29] = locus YBR136W, strain MEC1, hits give low values
[30] = locus YBR160W, strain CDC28, hits give low values
[31] = locus YDL017W, strain CDC7, hits give low values
[32] = locus YDL028C, strain MPS1, hits give low values
[33] = locus YDL108W, strain KIN28, hits give low values
[34] = locus YDL132W, strain cdc53, hits give low values
[35] = locus YDL214C, strain PRR2, hits give low values
[36] = locus YDR052C, strain DBF4, hits give low values
[37] = locus YDR054C, strain cdc34, hits give low values
[38] = locus YDR226W, strain ADK1, hits give low values
[39] = locus YDR477W, strain SNF1, hits give low values
[40] = locus YER123W, strain YCK3, hits give low values
[41] = locus YER133W, strain GLC7, hits give low values
[42] = locus YFL009W, strain cdc4, hits give low values
[43] = locus YFL029C, strain CAK1, hits give low values
[44] = locus YFR003C, strain YPI1, hits give low values
[45] = locus YFR019W, strain FAB1, hits give low values
[46] = locus YFR028C, strain CDC14, hits give low values
[47] = locus YGR040W, strain KSS1, hits give low values
[48] = locus YGR052W, strain FMP48, hits give low values
[49] = locus YGR092W, strain DBF2, hits give low values
[50] = locus YHR079C, strain IRE1, hits give low values
[51] = locus YHR082C, strain KSP1, hits give low values
[52] = locus YHR205W, strain SCH9, hits give low values
[53] = locus YIL147C, strain SLN1, hits give low values
[54] = locus YJL095W, strain BCK1, hits give low values
[55] = locus YJL128C, strain PBS2, hits give low values
[56] = locus YJL157C, strain FAR1, hits give low values
[57] = locus YJR016C, strain ILV3, hits give low values
[58] = locus YJR066W, strain TOR1 (second series), hits give low values
[59] = locus YJR066W, strain TOR1, hits give low values
[60] = locus YKL048C, strain ELM1, hits give low values
[61] = locus YKL067W, strain YNK1, hits give low values
[62] = locus YKL101W, strain HSL1, hits give low values
[63] = locus YKL193C, strain SDS22, hits give low values
[64] = locus YKL203C, strain TOR2, hits give low values
[65] = locus YLR113W, strain HOG1, hits give low values
[66] = locus YLR133W, strain CKI1, hits give low values
[67] = locus YLR403W, strain SFP1, hits give low values
[68] = locus YML070W, strain DAK1, hits give low values
[69] = locus YMR001C, strain CDC5, hits give low values
[70] = locus YMR205C, strain PFK2 (second series), hits give low values
[71] = locus YMR277W, strain FCP1, hits give low values
[72] = locus YNL006W, strain LST8, hits give low values
[73] = locus YNL020C, strain ARK1, hits give low values
[74] = locus YNL161W, strain CBK1, hits give low values
[75] = locus YNL183C, strain NPR1, hits give low values
[76] = locus YNL207W, strain RIO2, hits give low values
[77] = locus YNL222W, strain SSU72, hits give low values
[78] = locus YNL307C, strain MCK1 (second series), hits give low values
[79] = locus YOL078W, strain AVO1, hits give low values
[80] = locus YOL136C, strain PFK27, hits give low values
[81] = locus YOR061W, strain CKA2, hits give low values
[82] = locus YOR119C, strain RIO1, hits give low values
[83] = locus YOR231W, strain MKK1, hits give low values
[84] = locus YOR329C, strain SCD5, hits give low values
[85] = locus YPL031C, strain PHO85, hits give low values
[86] = locus YPL153C, strain RAD53, hits give low values
[87] = locus YPL204W, strain HRR25, hits give low values
[88] = locus YPL209C, strain IPL1, hits give low values
[89] = locus YPL256C, strain CLN2, hits give low values
[90] = locus YPR025C, strain CCL1, hits give low values
[91] = locus YPR106W, strain ISR1, hits give low values
[92] = locus YPR111W, strain DBF20, hits give low values
[93] = strain NNK1, hits give low values
[94] = strain TSCII, hits give low values

## Cc1c(Cl)cccc1NC(=S)Nc1ccc(Cl)cc1C(=O)c1ccccc1
[1]
  normalized growth: 0.999
[2]
  normalized growth: 0.991
[3]
  normalized growth: 0.985
[4]
  normalized growth: 0.993
[5]
  normalized growth: 0.987
[6]
  normalized growth: 1
[7]
  normalized growth: 0.968
[8]
  normalized growth: 0.894
[9]
  normalized growth: 0.99
[10]
  normalized growth: 0.989
[11]
  normalized growth: 0.971
[12]
  normalized growth: 0.907
[13]
  normalized growth: 1.01
[14]
  normalized growth: 0.969
[15]
  normalized growth: 0.946
[16]
  normalized growth: 0.98
[17]
  normalized growth: 0.991
[18]
  normalized growth: 0.993
Locus YMR307W, strain GAS1, hits give low values
  normalized growth: 0.924
[19]
  normalized growth: 0.984
[20]
  normalized growth: 0.987
[21]
  normalized growth: 0.986
[22]
  normalized growth: 0.969
[23]
  normalized growth: 0.98
[24]
  normalized growth: 0.969
[25]
  normalized growth: 0.956

## Cc1cc(Cl)ccc1NC(=S)NNC(=S)Nc1ccc(F)cc1
[26]
  normalized growth: 0.968
[27]
  normalized growth: 0.974
[28]
  normalized growth: 0.972
[29]
  normalized growth: 0.97
[30]
  normalized growth: 0.966
[31]
  normalized growth: 0.975
[32]
  normalized growth: 0.969
[4]
  normalized growth: 0.973
[33]
  normalized growth: 0.97
[34]
  normalized growth: 0.966
[35]
  normalized growth: 0.943
[36]
  normalized growth: 0.968
[37]
  normalized growth: 0.943
[38]
  normalized growth: 0.971
[39]
  normalized growth: 0.898
[40]
  normalized growth: 0.878
[41]
  normalized growth: 0.925
[42]
  normalized growth: 0.964
[43]
  normalized growth: 0.965
[44]
  normalized growth: 0.957
[45]
  normalized growth: 0.964
[46]
  normalized growth: 0.956
[47]
  normalized growth: 0.912
[48]
  normalized growth: 1.04
[49]
  normalized growth: 0.863
[8]
  normalized growth: 0.763 (active)
[50]
  normalized growth: 0.902
[51]
  normalized growth: 0.986
[52]
  normalized growth: 0.914
[53]
  normalized growth: 0.964
[54]
  normalized growth: 0.869
[55]
  normalized growth: 0.93
[56]
  normalized growth: 0.919
[57]
  normalized growth: 0.96
[58]
  normalized growth: 0.911
[59]
  normalized growth: 0.917
[60]
  normalized growth: 0.97
[61]
  normalized growth: 0.916
[62]
  normalized growth: 0.935
[63]
  normalized growth: 0.964
[64]
  normalized growth: 0.954
[65]
  normalized growth: 0.929
[66]
  normalized growth: 0.926
[67]
  normalized growth: 0.896
[68]
  normalized growth: 0.928
[69]
  normalized growth: 0.965
[70]
  normalized growth: 0.939
[71]
  normalized growth: 0.95
[72]
  normalized growth: 0.964
[73]
  normalized growth: 0.921
[74]
  normalized growth: 0.973
[75]
  normalized growth: 0.923
[76]
  normalized growth: 0.961
[77]
  normalized growth: 0.972
[78]
  normalized growth: 0.9
[79]
  normalized growth: 0.957
[80]
  normalized growth: 0.916
[81]
  normalized growth: 0.937
[82]
  normalized growth: 0.977
[83]
  normalized growth: 0.924
[84]
  normalized growth: 0.972
[85]
  normalized growth: 0.899
[86]
  normalized growth: 0.884
[87]
  normalized growth: 0.861
[88]
  normalized growth: 0.969
[89]
  normalized growth: 0.904
[90]
  normalized growth: 0.973
[91]
  normalized growth: 0.971
[92]
  normalized growth: 0.969
[93]
  normalized growth: 0.96
[94]
  normalized growth: 0.966

## O=C(NNC(=S)Nc1ccc(F)cc1)c1ccccc1Cl
[1]
  normalized growth: 0.987
[2]
  normalized growth: 1
[3]
  normalized growth: 1
[4]
  normalized growth: 1.04
Locus YDL134C, strain PPH21, hits give low values
  normalized growth: 0.976
[5]
  normalized growth: 0.987
[6]
  normalized growth: 0.958
[7]
  normalized growth: 0.972
Locus YGR229C, strain SMI1, hits give low values
  normalized growth: 0.97
[8]
  normalized growth: 0.948
[9]
  normalized growth: 0.977
[10]
  normalized growth: 1.01
[11]
  normalized growth: 1.01
Locus YKL190W, strain CNB1, hits give low values
  normalized growth: 0.966
[12]
  normalized growth: 0.933
[13]
  normalized growth: 0.98
[14]
  normalized growth: 0.897
[15]
  normalized growth: 0.963
[16]
  normalized growth: 0.96
[17]
  normalized growth: 1.01
[18]
  normalized growth: 0.977
Locus YNL128W, strain TEP1, hits give low values
  normalized growth: 0.971
[19]
  normalized growth: 1.01
[20]
  normalized growth: 0.923
[21]
  normalized growth: 0.997
[22]
  normalized growth: 0.94
Locus YOL006C, strain TOP1, hits give low values
  normalized growth: 0.629 (active)
[23]
  normalized growth: 0.921
[24]
  normalized growth: 1.01
[25]
  normalized growth: 0.982

## N#CCC(=O)NNC(=S)Nc1ccc(Cl)c(Cl)c1
[26]
  normalized growth: 0.991
[27]
  normalized growth: 0.985
[28]
  normalized growth: 0.981
[29]
  normalized growth: 0.983
[30]
  normalized growth: 0.991
[31]
  normalized growth: 0.987
[32]
  normalized growth: 0.986
[4]
  normalized growth: 0.981
[33]
  normalized growth: 0.98
[34]
  normalized growth: 0.974
[35]
  normalized growth: 0.938
[36]
  normalized growth: 0.988
[37]
  normalized growth: 0.98
[38]
  normalized growth: 0.982
[39]
  normalized growth: 0.929
[40]
  normalized growth: 0.895
[41]
  normalized growth: 0.92
[42]
  normalized growth: 0.98
[43]
  normalized growth: 0.989
[44]
  normalized growth: 0.979
[45]
  normalized growth: 0.969
[46]
  normalized growth: 0.979
[47]
  normalized growth: 0.93
[48]
  normalized growth: 0.955
[49]
  normalized growth: 0.965
[8]
  normalized growth: 0.931
[50]
  normalized growth: 0.965
[51]
  normalized growth: 1.04
[52]
  normalized growth: 0.96
[53]
  normalized growth: 0.986
[54]
  normalized growth: 0.932
[55]
  normalized growth: 0.943
[56]
  normalized growth: 0.931
[57]
  normalized growth: 0.978
[58]
  normalized growth: 0.913
[59]
  normalized growth: 1.07
[60]
  normalized growth: 0.97
[61]
  normalized growth: 0.936
[62]
  normalized growth: 0.942
[63]
  normalized growth: 0.975
[64]
  normalized growth: 1.01
[65]
  normalized growth: 0.881
[66]
  normalized growth: 0.96
[67]
  normalized growth: 0.963
[68]
  normalized growth: 0.93
[69]
  normalized growth: 0.979
[70]
  normalized growth: 0.942
[71]
  normalized growth: 0.982
[72]
  normalized growth: 0.984
[73]
  normalized growth: 0.964
[74]
  normalized growth: 0.981
[75]
  normalized growth: 1.04
[76]
  normalized growth: 0.978
[77]
  normalized growth: 0.984
[78]
  normalized growth: 0.962
[79]
  normalized growth: 0.975
[80]
  normalized growth: 0.95
[81]
  normalized growth: 0.95
[82]
  normalized growth: 0.988
[83]
  normalized growth: 0.975
[84]
  normalized growth: 0.985
[85]
  normalized growth: 0.916
[86]
  normalized growth: 0.916
[87]
  normalized growth: 0.917
[88]
  normalized growth: 0.987
[89]
  normalized growth: 0.956
[90]
  normalized growth: 0.988
[91]
  normalized growth: 0.975
[92]
  normalized growth: 0.976
[93]
  normalized growth: 0.988
[94]
  normalized growth: 0.983
